The sample as a whole holds a higher share of hits than the screen did.
Mac1 fbg inh – CD11b/CD18-fibrinogen binding inhibition; P05107+P11215; actives 0.54% (n = 93,000); K562 CD11b/CD18 adhesion to fibrinogen, ATPlite luminescence; Mn2+ added to activate the integrin; AID 1497; inhibition, % at 10 µM;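 active = primary inhibition of 50% or more at 10 µM, then 40% or more on retest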
Cav3 T inh – human Cav3.2 channel inhibition, primary screen; B-score at 10 µM; O95180; actives 4% (n = 100,000); Cav3.2-expressing cells, Fluo-4 calcium fluorescence FDSS; active compounds read low;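 active = single-dose well whose peak fluorescence ratio is a statistical outlier from its plate by either plate-standardised score or position-corrected B-score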
Ecoli WT expand – E. coli BW25113 growth inhibition, expanded screen. growth inhibition, % at 100 µM. actives 0.15% (n = 98,000). OD600 absorbance. AID 710;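 active = growth inhibition above about 50% at one test dose, limit read from the data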;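 also: growth measured after 20 h incubation at 37 °C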
CD11b adhes enh – increases human CD11b/CD18 adhesion to fibrinogen | actives 0.07% (n = 93,000) | activation, % at 10 µM | K562 CD11b/CD18 adhesion to fibrinogen, ATPlite luminescence | P05107+P11215;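 active = 10 µM primary screen giving 50% or more activity, confirmed by 40% or more on retest at that dose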
* hit, by the source's call.

`CCCC1(CCC)NC(=O)N(CC(=O)N2CCN(C(=O)c3ccco3)CC2)C1=O` gave Mac1 fbg inh 3, Cav3 T inh 0.44, Ecoli WT expand -6 and CD11b adhes enh -5.
`COc1cccc(-n2nc(C(=O)N3CC(C)CC(C)C3)c3ccccc3c2=O)c1` (centres undefined) gave Mac1 fbg inh -38, Cav3 T inh -1.8, Ecoli WT expand 7 and CD11b adhes enh -1.
For CCOC(=O)C1=C(C)N=C2SC(C)C(=O)N2C1/C=C/c1ccccc1OC (centres undefined) the results were Mac1 fbg inh -29, Cav3 T inh -5.2*, Ecoli WT expand 3 and CD11b adhes enh 8.
For CCCC(=O)N1CCN(c2nc(CC(C)C)c3c(c2C#N)CCC3)CC1 the results were Mac1 fbg inh 0, Cav3 T inh -5.5*, Ecoli WT expand 9 and CD11b adhes enh -1.
`COc1ccc(Cl)cc1NC(=O)C(C)N(C)Cc1cccc(Cl)c1Cl` (centres undefined) gave Mac1 fbg inh 6 and CD11b adhes enh 2.
CN1CCN(C(=O)C2=C[C@H](C(C)(C)C)C[C@H](OCCCCO)O2)CC1 was read as Cav3 T inh 0.67.
Screening CCCN(CCC)c1nc(NC2CCN(C(=O)OCC)CC2)nc(OC)n1 returned Mac1 fbg inh 7, Cav3 T inh -11*, Ecoli WT expand -9 and CD11b adhes enh -3.
Screening COc1ccc(C(=O)CSC2=C(C#N)C3(CCCCC3)C(C#N)=C(N)N2)cc1 returned Mac1 fbg inh 15, Cav3 T inh -0.65, Ecoli WT expand -8 and CD11b adhes enh -3.
For CCn1cc(C(=O)O)c(=O)c2cc(F)c(N3CCN(C)CC3)cc21 the results were Cav3 T inh 0.35.
Screening COc1ccc(-c2oc3ccc(N4CCOCC4)cc3c2C#CC2(O)CCCCC2)cc1 returned Cav3 T inh -1.2.
O=C(CCSc1nc(-c2ccco2)cc(C(F)(F)F)n1)Nc1ccc2c(c1)OCO2 was read as Cav3 T inh -5.7* and Ecoli WT expand -2.
`COc1ccccc1N(CC(=O)NC(C)(C)C)C(=O)Cn1nnc(-c2ccc(C)o2)n1` gave Mac1 fbg inh 8, Cav3 T inh 0.049, Ecoli WT expand -5 and CD11b adhes enh -1.
`Cc1ccccc1CSc1nnc(-c2cccs2)n1Cc1ccco1` gave Cav3 T inh -6.5* and Ecoli WT expand -7.
Screening CCn1c(=O)c(C(=O)Nc2nc3ccccc3[nH]2)c(O)c2ccccc21 returned Mac1 fbg inh 96*, Cav3 T inh 0.03, Ecoli WT expand 1 and CD11b adhes enh -8.
For O=C(Cn1c(C(F)(F)F)nc2ccccc21)c1ccc(F)cc1 the results were Ecoli WT expand -4.
For c1cc(-c2cc3cc(N4CCOCC4)ccc3o2)cs1 the results were Cav3 T inh 0.11.
Cn1nccc1C(=O)OCC(=O)Nc1nc(-c2ccccc2)cs1 was read as Mac1 fbg inh -3, Cav3 T inh -3.8*, Ecoli WT expand -5 and CD11b adhes enh -3.
For Cc1nnc(NC(=O)c2ccc3ccccc3c2)o1 the results were Mac1 fbg inh -8, Cav3 T inh -0.54, Ecoli WT expand 50* and CD11b adhes enh -3.
`Cc1cc(NC(=O)Cn2nnc3sc4c(c3c2=O)CCCC4)no1` gave Mac1 fbg inh -15, Cav3 T inh 0.6, Ecoli WT expand -8 and CD11b adhes enh 4.
Screening O=C(NC(=S)Nc1ccc(Oc2ccccc2)cc1)c1ccc(Cl)cc1 returned Mac1 fbg inh 78*, Cav3 T inh -2.1, Ecoli WT expand -19 and CD11b adhes enh -9.
Screening Fc1ccc(-c2nnc(-n3nnc4ccccc43)c3ccccc23)cc1 returned Cav3 T inh 0.54.
Screening Cc1noc(NS(=O)(=O)c2ccc(NC(=O)CCC3CCCCC3)cc2)c1C returned Mac1 fbg inh 8, Cav3 T inh -0.29, Ecoli WT expand 0 and CD11b adhes enh -2.
For COc1ccc(-n2c(COc3cccc4ccccc34)nnc2SCC#N)cc1 the results were Cav3 T inh -2.2.
CCC(=O)NC(=S)NNC(=O)c1ccc(OC)cc1 was read as Ecoli WT expand 75*.
Screening O=C(OCC#CCSc1nnc(-c2ccccc2)o1)c1cccs1 returned Mac1 fbg inh -5, Cav3 T inh -3.8, Ecoli WT expand -19 and CD11b adhes enh -1.
`COc1cc2c(cc1NS(=O)(=O)N1CCCC1)oc1ccccc12` gave Mac1 fbg inh -3, Cav3 T inh -5.6*, Ecoli WT expand -12 and CD11b adhes enh 2.

Screens: PubChem, several laboratories
